{"source": "PubChem BioAssay AID652257", "about": "(The Scripps Research Institute Molecular Screening Center, 2013)", "note": "The campaign covered roughly 370,000 compounds. About 4,800 (1.3%) were called active. For the sample, actives were picked, then their nearest neighbours and some compounds at random. A number with no mark means an inactive call.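 The calls were made as follows: active = inhibition above about 21% made by adding two undisclosed values (limit read from the data); inactive = the rest.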"}
{"target": "Protein arginine N-methyltransferase 1 (Homo sapiens) (UniProt Q99873)", "sequence (Q99873 whole entry, looked up)": "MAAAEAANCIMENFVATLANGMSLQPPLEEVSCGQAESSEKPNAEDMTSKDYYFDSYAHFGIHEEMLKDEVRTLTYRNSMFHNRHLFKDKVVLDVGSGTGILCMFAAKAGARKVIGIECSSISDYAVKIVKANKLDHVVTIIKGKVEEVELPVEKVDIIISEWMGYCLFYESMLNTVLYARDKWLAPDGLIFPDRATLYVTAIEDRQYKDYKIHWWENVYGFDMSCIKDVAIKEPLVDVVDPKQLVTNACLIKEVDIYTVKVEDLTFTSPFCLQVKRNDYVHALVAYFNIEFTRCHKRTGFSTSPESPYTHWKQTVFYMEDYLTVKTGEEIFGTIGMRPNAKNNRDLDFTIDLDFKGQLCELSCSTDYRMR", "assay": "human PRMT1 activity-probe blockers – biochemical, fluorescence polarization, primary screen (AID 652257)", "conditions": "recombinant PRMT1, activity-based probe fluorescence polarization; at 2.79 µM; hits give high values"}
{"compound": "CC(C)(C)c1ccc(C(=O)Nc2cc(Cl)c(Br)cc2C(=O)O)cc1", "inhibition": "-1.7%"}
{"compound": "COC(=O)[C@H](C(C)C)N1CCc2nnn(Cc3ccc(C)cc3)c2-c2ccccc2S1(=O)=O", "inhibition": "0.49%"}
{"compound": "COc1ccnc(NC(=S)N2CCN(c3ncc(C(F)(F)F)cc3Cl)CC2)c1", "inhibition": "35.6% (active)"}
{"compound": "O=C(OCc1cn([C@@H]2C[C@H](c3ccc(Cl)cc3)N(Cc3cccs3)C[C@H]2O)nn1)c1ccccc1", "inhibition": "6.65%"}
{"compound": "O=S1(=O)c2ccc(Br)cc2OC[C@@H](Cc2ccccc2)N1Cc1cn(Cc2ccco2)nn1", "inhibition": "-6.43%"}
{"compound": "N/C(=N\\OC(=O)CCc1ccccc1)c1cccnc1", "inhibition": "0.81%"}
{"compound": "O=[N+]([O-])c1ccc(NC(=S)N2CCN(c3ccccn3)CC2)cc1", "inhibition": "-0.91%"}
{"compound": "O=C(COc1ccc([N+](=O)[O-])cc1Cl)Nc1ccc2[nH]c(=O)[nH]c2c1", "inhibition": "1.93%"}
{"compound": "O=C(Nc1c(-c2ccccc2)nc2c(Br)cc(Br)cn12)c1ccco1", "inhibition": "0.75%"}
{"compound": "CC(=O)N(O)CCCCCNC(=O)CCC(=O)N(O)CCCCCNC(=O)CCC(=O)N(O)CCCCCNC(=O)CCC(=O)O", "inhibition": "-4.14%"}
{"compound": "COc1ccc(C2NC(=O)N(C)C(C)=C2[N+](=O)[O-])cc1", "note": "(stereo not drawn)", "inhibition": "-2.65%"}
{"compound": "CSc1c(SCc2ccccc2)cnn(Cc2ccccc2)c1=O", "inhibition": "42.6% (active)"}
{"compound": "CCOc1ccc(CN(Cc2ccco2)C(c2cccs2)c2nnnn2C(C)(C)C)cc1", "note": "(stereo not drawn)", "inhibition": "2.59%"}
{"compound": "CN(C(=O)COC(=O)c1cc(-c2ccco2)nc2ccccc12)C1CCS(=O)(=O)C1", "note": "(stereo not drawn)", "inhibition": "21.6% (active)"}
{"compound": "CCN(CC)CCNS(=O)(=O)c1ccc(/C=C/C(=O)O)cc1", "inhibition": "4.48%"}
{"compound": "CC(=O)N1CCN(C(=O)c2cc(-c3ccc(C)o3)nc3ccccc23)CC1", "inhibition": "32.5% (active)"}
{"compound": "Cc1nnsc1C(=O)Nc1cccc(Cl)c1C", "inhibition": "2.23%"}
{"compound": "CCOC(=O)C1(Cc2cccc(OC)c2)CCCN(C(=O)CCSC)C1", "note": "(stereo not drawn)", "inhibition": "2.68%"}
{"compound": "Cc1cc(C)c2nc(-c3ccco3)cc(C(=O)O)c2c1", "inhibition": "36.4% (active)"}
{"compound": "COc1ccc(CN2C(=O)CC(Cc3ccc(C)cc3)C2=O)cc1OC", "note": "(stereo not drawn)", "inhibition": "2.37%"}
{"compound": "COc1cc(C(=S)NCc2ccccc2)cc(Br)c1O", "inhibition": "27.5% (active)"}
{"compound": "CC1CN(/C=C/C(=O)C(F)(F)F)CC(C)O1", "note": "(stereo not drawn)", "inhibition": "-0.81%"}
{"compound": "COc1ccc(N2CCN(CCNS(=O)(=O)c3ccc(C(C)(C)C)cc3)CC2)cc1", "inhibition": "0.09%"}
{"compound": "Oc1ccc(N2CCN(C(=S)NCc3ccccc3)CC2)cc1", "inhibition": "23.4% (active)"}
{"compound": "Cc1ccc(C2=CCN(C)C(=O)N2c2ccc(Cl)cc2)cc1", "inhibition": "1.54%"}
{"compound": "CC1CCc2c(nc3ncnn3c2Nc2ccc(OC(F)(F)F)cc2)C1", "note": "(stereo not drawn)", "inhibition": "0.92%"}
{"compound": "CCC(C(=O)NCc1cccnc1)n1nc(C)c2sc3ccccc3c2c1=O", "note": "(stereo not drawn)", "inhibition": "3.72%"}
{"compound": "CN(C)S(=O)(=O)c1ccc(Cl)c(NC(=O)COC(=O)CC(NC(N)=O)c2ccc(Cl)cc2)c1", "note": "(stereo not drawn)", "inhibition": "-6.61%"}
{"compound": "Cc1sc2nc(SCC(=O)c3ccc(O)c(O)c3)n(Cc3ccco3)c(=O)c2c1C", "inhibition": "25.1% (active)"}
{"compound": "COc1ccc(CNC(=O)CCC(=O)Nc2nnc(C(C)C)s2)cc1", "inhibition": "6.7%"}
{"compound": "COc1cc(C(=S)N2CCOCC2)ccc1O", "inhibition": "24.1% (active)"}
{"compound": "CC(C)CNC(=O)COC(=O)/C=C/c1ccco1", "inhibition": "3.56%"}
{"compound": "CCOC(=O)Nc1ccc(S(=O)(=O)N(C)C(C)C)cc1", "inhibition": "1.03%"}
{"compound": "O=C(CSc1nnc(COc2ccccc2)n1Cc1ccco1)c1ccc2ccccc2c1", "inhibition": "4.78%"}
{"compound": "CCN(CC)S(=O)(=O)c1cccc(-c2n[nH]c(=S)n2/N=C/c2ccc(C(=O)OC)cc2)c1", "inhibition": "31.9% (active)"}
{"compound": "COc1cc(C(=O)N/C(=C\\c2cn(C)c3ccccc23)C(=O)N2CCOCC2)cc(OC)c1OC", "inhibition": "4.22%"}
{"compound": "CC(C)OC(=O)c1cc(NC(=O)C2C3CCC(O3)C2C(=O)O)cc(C(=O)OC(C)C)c1", "note": "(stereo not drawn)", "inhibition": "-2.71%"}
{"compound": "S=c1[nH]nc(-c2ccccc2)n1/N=C/c1c[nH]c2ccccc12", "inhibition": "25.5% (active)"}
{"compound": "Cn1c(SCC(=O)N2CCCc3ccccc32)nc2ccccc2c1=O", "inhibition": "0.04%"}
{"compound": "CCn1c(C(O)c2cc(OC)ccc2OC)nc2ccccc21", "note": "(stereo not drawn)", "inhibition": "-3.51%"}
{"compound": "O=C(Cn1nc(C(=O)O)c2ccccc2c1=O)Nc1ccc(F)cc1", "inhibition": "2.28%"}
{"compound": "COC(=O)[C@H](C(C)C)N(CCc1cn(Cc2ccccc2)nn1)S(=O)(=O)c1ccc(F)cc1Br", "inhibition": "0.27%"}
{"compound": "COC(=O)[C@@]12C[C@@H](CC(=O)NCCCCc3ccccc3)C(=O)N(CCc3ccc(OC)c(OC)c3)C1=CCC(C)(C)C2", "inhibition": "3.69%"}
{"compound": "COc1ccc(N2C(=O)CC(Sc3n[nH]c(-c4ccc(C)cc4)n3)C2=O)cc1", "note": "(stereo not drawn)", "inhibition": "66% (active)"}
{"compound": "Cc1cc(NC(=O)COC(=O)/C=C/c2ccc(C)o2)no1", "inhibition": "5.65%"}
{"compound": "O=C1/C(=C/c2cccs2)SC(=S)N1C1CCS(=O)(=O)C1", "note": "(stereo not drawn)", "inhibition": "0.87%"}
{"compound": "CC(NC(=S)NC1CCCCC1)C(c1ccccc1)N1CCOCC1", "note": "(stereo not drawn)", "inhibition": "0.42%"}
{"compound": "COP(=O)(O)CNC(=O)OCc1ccccc1", "inhibition": "-3.79%"}
{"compound": "CC(=O)OC1CCC2C3CCC4=C(CC(F)C(=O)C4)C3CCC12C", "note": "(stereo not drawn)", "inhibition": "-4.66%"}
{"compound": "Cc1cccc(N(CC(=O)N2CCCC2)S(C)(=O)=O)c1C", "inhibition": "0.79%"}
{"compound": "CC(CCN1CCC(C(O)(c2ccccc2)c2ccccc2)CC1)Oc1ccc(Cl)cc1", "note": "(stereo not drawn)", "inhibition": "0.54%"}
{"compound": "CCCCNC(=O)C[C@@H]1C(=O)N(CCc2ccc(Cl)cc2)C2=CCCC[C@]21C(=O)OCC", "inhibition": "-4.44%"}
{"compound": "COc1cccc(/C=C2\\CC3(OC(C)=O)CCCN2C3)c1", "note": "(stereo not drawn)", "inhibition": "-1.33%"}
{"compound": "CCOc1ccc(C(=O)CCC(=O)Nc2ccncc2)cc1", "inhibition": "-2.2%"}
{"compound": "COc1ccccc1C1C(C#N)=C(N)Oc2c1c(-c1ccccc1)nn2-c1ccccc1", "note": "(stereo not drawn)", "inhibition": "5.44%"}
{"compound": "O=C(CNC(=O)c1ccccc1)OC(C(=O)Nc1cc([N+](=O)[O-])ccc1F)c1ccccc1", "note": "(stereo not drawn)", "inhibition": "-5.95%"}
{"compound": "O=C(NC(=S)Nc1ncccn1)c1ccccc1Br", "inhibition": "21.4% (active)"}
{"compound": "COc1cccc(CNC(=O)C2CCCN(c3nc4ccccc4o3)C2)c1OC", "note": "(stereo not drawn)", "inhibition": "-1.5%"}
